Assay outcomes (PubChem)
An excerpt weighted towards active compounds, which were near 6.6% of everything screened.
TSG101-PTAP inh: blocks PTAP/TSG101 interaction to inhibit HIV-1 budding; Q99816; Fluorescence polarization, FITC-PTAP peptide / Tsg101 binding; Potency, µM (series often up to 115 µM), inactives show at the top dose activity change, negative = inhibition, usual class: inhibitors; 340,000 tested, under 10 active; AID 493005; active = well fitted inhibition curve with a large enough effect in the main read-out, with a control signal flat, not every such curve was filed as active; inconclusive = small, poorly fitted or top-dose-only effect, or effect the other way, or a change in a side signal; inactive = no such curve, though single readings can be large or run the other way; also: % of control where 0% means no effect
Target sequence (Q99816 whole entry, looked up): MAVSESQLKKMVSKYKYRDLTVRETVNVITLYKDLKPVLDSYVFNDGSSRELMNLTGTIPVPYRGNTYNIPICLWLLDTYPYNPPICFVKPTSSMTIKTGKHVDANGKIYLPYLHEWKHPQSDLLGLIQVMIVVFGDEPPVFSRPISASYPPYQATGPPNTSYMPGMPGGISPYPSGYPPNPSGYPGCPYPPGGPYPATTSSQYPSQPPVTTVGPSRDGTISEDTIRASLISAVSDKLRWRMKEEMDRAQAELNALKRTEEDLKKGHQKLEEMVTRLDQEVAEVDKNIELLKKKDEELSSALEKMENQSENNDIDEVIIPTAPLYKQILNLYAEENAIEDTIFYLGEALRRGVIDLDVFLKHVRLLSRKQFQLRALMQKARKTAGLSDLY
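FP read-out: FITC-PTAP peptide, 50 nM final, binding Tsg101 binding domain, 10 uM final; 20 min, r.t.; 10 mM HEPES pH 7.5, 0.15 M NaCl, 0.01% Tween 20, 3 mM EDTA, 0.1 mM TCEP.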
SW480 rerep: induces DNA re-replication in SW480 colon adenocarcinoma cells. SW480 DNA re-replication, Hoechst DNA content imaging, 48 h. Potency, µM (series often up to 46.1 µM), for inactives: at the top dose re-replication activation, most hits filed as activators. AID 624297. 1.8% of 340,000 active; also: % of control where 0% means no effect; nearly all actives have a fitted effect of over 55% in size
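Image-based read-out: total Hoechst fluorescence of nuclei (405 nm excitation, 500-530 nm emission), with hits raising the fraction of high-intensity nuclei. SW480 colon cells incubated 48 hr with compounds at 37 C.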
RGS4 inh: human RGS4 inhibition; 0.039% of 390,000 active; Transcreener GDP fluorescence polarization, RGS4-accelerated GTP hydrolysis; Potency, µM (highest dose often 114 µM), for inactives: top-dose activity change, negative = inhibition, usual class: inhibitors; also: % is scaled to controls: 0 for no effect and ±100 for the full control effect; nearly all actives have a fitted effect of over 75% in size
Target sequence (P49798 whole entry, looked up): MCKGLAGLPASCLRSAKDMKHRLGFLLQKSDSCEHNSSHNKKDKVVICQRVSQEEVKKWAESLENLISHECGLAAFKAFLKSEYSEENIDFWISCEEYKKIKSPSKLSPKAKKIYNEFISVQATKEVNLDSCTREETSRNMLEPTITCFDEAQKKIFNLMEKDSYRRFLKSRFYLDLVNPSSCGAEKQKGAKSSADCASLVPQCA
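MLSMR compounds (23 nl, pin-transferred) preincubated 10 min at room temperature with a 500nM (2x) first reagent, then RGS4 at 900nM (2x) plus Transcreener GDP mix added; fluorescence polarization (620/688 nm) read before and after 90 min at 30 °C.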
MCF10A rereplic: inducers of DNA re-replication in MCF 10A breast cells; 2.9% of 350,000 active; MCF 10A DNA re-replication, Hoechst nuclear intensity, 48 h; AID 624296; Potency, µM (titrated, usually from 46.1 µM), for inactives: at the top dose activity, positive = re-replication, most hits filed as activators; also: % of control where 0% means no effect; nearly all actives have a fitted effect of over 50% in size
KB-3-1 tox: kills parental KB-3-1 adenocarcinoma cells | KB-3-1 viability, CellTiter-Glo ATP luminescence, 72 h | Potency, µM (highest dose often 46.1 µM), hits mostly cytotoxic | 1.4% of 400,000 active | AID 1347075; also: % is scaled to controls: 0 for no effect and ±100 for the full control effect; nearly all actives have a fitted effect of over 60% in size
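Multi-concentration cytotoxicity screen in KB-3-1 cells grown in DMEM lacking phenol red with 10% FBS. After 72 h at 37 °C with compound, ATP-dependent luminescence was recorded.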
KB-V1 MDR tox: kills drug-selected multidrug resistant KB-V1 cells | KB-V1 MDR cells viability, CellTiter-Glo, 72 h | Potency, µM (series often up to 46.1 µM), actives largely listed as cytotoxic | 3.4% of 400,000 active | AID 1347076; also: % is scaled to controls: 0 for no effect and ±100 for the full control effect; nearly all actives have a fitted effect of over 60% in size
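Cytotoxicity toward P-gp-expressing KB-V1 cells was determined as loss of CellTiter-Glo luminescence after 72 h at 37 degrees C. Compounds were tested in quantitative HTS format across a concentration range, with curves fitted to normalized data.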
* = called active by the depositor; i = inactive; ? = inconclusive; nt = no result shown; [ ] = dose if it differs, or a comment. Unless noted, calls follow the shape of the dose curve; as a rule, active = well fitted curve in the direction sought with a large enough effect; inconclusive = small, poorly fitted or top-dose-only effect, or another doubt; inactive = no such curve, though single readings can be large; an effect the other way counts as inactive or inconclusive. Potency is read from the fitted curve at half-maximal effect.

SMILES	TSG101-PTAP inh	SW480 rerep	RGS4 inh	MCF10A rereplic	KB-3-1 tox	KB-V1 MDR tox
CCCC12CN3CC(C)(CN(C1)C3c1ccc(OCc3ccccc3)cc1)C2=O (configuration not stated)	nt	nt	-7%	nt	i	i
CCCN1CCc2c(sc3nc(SCC)n(-c4ccccc4)c(=O)c23)C1	-7%	5%	-10%	?	i	i
O=C(O)c1ccc2nc(-c3cc4cc(Cl)ccc4oc3=O)[nH]c2c1	nt	nt	9%	nt	i	i
COc1cccc(/C=N/n2c(CO)nc3ccccc32)c1OC	-1%	-5%	-1%	?	i	?
COCC(=O)N/N=C\c1ccc(OC/C=C/c2ccccc2)c(OC)c1	0%	?	11%	?	i	12µM*
CCOC(=O)[C@]12CCCC=C1N(CCC1=CCCCC1)C(=O)[C@H](CC(=O)NCC1CCCCC1)C2	nt	nt	nt	nt	16µM*	15µM*
CC1CCN(S(=O)(=O)c2cccc(C(=O)O)c2)CC1	-8%	-13%	19%	-6%	i	i
COc1ccc(C(=O)/C=C/c2ccc(O)cc2)c(O)c1CC=C(C)C	-9%	2%	15%	23µM*	i	i
O=[N+]([O-])c1ccc(Nc2cccc(F)c2)nc1	-2%	-2%	4%	0.73µM*	i	i
Cc1ccc(-n2nc3c(N4CCC(C(=O)NCCc5ccccc5)CC4)nnc(C)c3c2C)cc1	nt	nt	-10%	nt	i	i
CC(=O)c1sc(N/N=C2\CC3CCC2(C)C3(C)C)nc1C (configuration not stated)	-4%	-74%	-32%	21µM*	i	?
Cc1ccc(CCc2nnc(SCC(=O)Nc3cc(Cl)ccc3Cl)n2-c2ccccc2)o1	1%	11%	?	?	i	15µM*
O=C(Nc1nccs1)c1ccc(S(=O)(=O)NCC2CCCCC2)cc1	nt	0%	-2%	?	i	?
CCOC(=O)c1sc2ccccc2c1S(=O)(=O)NCc1ccccc1OC	nt	nt	-18%	nt	i	i
O=c1cc(N2CCCCC2)c(-c2ccccc2)nn1Cc1c(Cl)cccc1Cl	-4%	19%	-23%[11.4 µM]	21µM*	?	?
O=C(c1cnn(-c2ccc(F)cc2)c1-n1cccc1)N1CCN(c2cccc(Cl)c2)CC1	nt	nt	-5%	nt	i	i
CCN(CC)C(=O)CSc1nnc(-c2ccccc2)o1	-4%	?	-12%	5.2µM*	i	i
COC(=O)c1ccccc1-c1ccc(/C=N/NC(=O)c2cc3ccccc3o2)o1	0%	-1%	-8%	?	?	13µM*
COc1ccccc1NC(=O)c1oc2ccccc2c1NC(=O)Cc1ccccc1	nt	nt	26%	nt	i	i
CCC(=O)Nc1ccc(C(=O)Cn2ncc(Cl)c(Cl)c2=O)cc1	-4%	?	-10%	3.7µM*	?	?
CC1=C(C(=O)Nc2ccc(C)cc2C)C(CC(C)C)n2nc(SCc3ccccc3C)nc2N1 (configuration not stated)	nt	nt	5%	nt	i	?
CCCCn1c(SCc2nc3ccccc3s2)nc2ccccc2c1=O	-1%	-5%	-6%	?	23µM*	?
Cc1c(C(=O)NCc2ccc(C#N)cc2)sc(=O)n1Cc1ccccn1	nt	nt	nt	nt	i	?
Cc1cc(-c2ccc(C)c(S(=O)(=O)NC(c3cccs3)C(C)C)c2)on1 (configuration not stated)	nt	nt	20%	nt	i	i
COc1ccc2nc(SCc3cccc(C)c3)nc(C)c2c1	-6%	-43%	-4%	?	i	16µM*
SMILES	TSG101-PTAP inh	SW480 rerep	RGS4 inh	MCF10A rereplic	KB-3-1 tox	KB-V1 MDR tox
C=CCn1c(SCC#N)nc2cc(Cl)ccc2c1=O	nt	nt	-23%	nt	i	i
O=C(O)COc1ccccc1C(Nc1ccccn1)c1cc(Cl)c2cccnc2c1O (configuration not stated)	-4%	-2%	?	18µM*	i	i
CCN(CC)CC(=O)Nc1c(C)cccc1C	-1%	3%	-3%[56.9 µM]	?	i	i
O=C1C=C(Nc2ccc(Cl)cc2)CC(c2ccc(Cl)cc2)C1 (configuration not stated)	3%	3%	-4%	-13%	i	23µM*
Cc1ccc(-c2cc(C(F)(F)F)n3nc(C(=O)Nc4ccc(Cl)c(C(F)(F)F)c4)cc3n2)cc1	nt	nt	18%	nt	i	i
CC(=O)NC(c1cccs1)c1cc(F)c2cccnc2c1O (configuration not stated)	-9%	?	-19%	-18%	10µM*	i
O=C(NC1CCCCC1)c1cccs1	-5%	-4%	2%	-4%	i	i
Cc1ccc2nc(-c3ccc(NC(=O)COc4ccc(Cl)c(C)c4)cc3)sc2c1	nt	nt	3%	nt	nt	nt
O=C(CN1C(=O)CCC1=O)Nc1nc(-c2ccc3ccccc3c2)cs1	0%	-38%	-13%	1.5µM*	i	i
CNC(=O)c1ccc2nc(Cc3ccccc3)oc2c1	nt	nt	25%	nt	i	i
Cc1ccc(SCCNC(=S)Nc2ccc(C)c(C)c2)cc1	-4%	?	29%	15µM*	?	?
Cc1ccc(NC(=O)c2ccc(F)c(S(=O)(=O)N3CCOCC3)c2)cc1F	nt	2%	33%	2%	i	3.7µM*
CCOC(=O)Nc1ccc2c(c1)ncn2C1CCCCC1	-6%	12%	-2%	-9%	i	18µM*
CCS(=O)(=O)Nc1ccc(-c2nc3cccnc3s2)cc1	-4%	-7%	-3%	27%	i	i
O=[N+]([O-])c1ccc(N2CCNCC2)cc1Sc1nc2ccccc2[nH]1	0%	16µM*	24%	4%	?	i
CCOC(=O)c1c2c(n(C)c1C)C(=O)C(=O)c1ccc(Br)cc1-2	0%	2.6µM*	10%[11.4 µM]	2.1µM*	3.7µM*	3.3µM*
Cc1cc(-c2nc3cccnc3s2)ccc1NS(=O)(=O)c1cccs1	0%	?	-8%	5.8µM*	i	i
Cc1c(Cl)cccc1NC(=O)CN1C(=O)COc2ccc(S(=O)(=O)N3CCCCCC3)cc21	nt	nt	-27%	nt	nt	nt
COc1ccc(NC(=O)Cn2c(=O)oc3cc(S(=O)(=O)NCc4ccccc4)ccc32)c(OC)c1	nt	nt	12%	nt	?	i
COc1ccc(OCC(=O)OCc2cc(=O)n3nc(C4CC4)sc3n2)cc1	nt	nt	6%	nt	i	i
